KB-V1 MDR tox: kills drug-selected multidrug resistant KB-V1 cells; 400,000 tested, 3.4% active; Potency, µM (highest dose often 46.1 µM), hits mostly cytotoxic; KB-V1 MDR cells viability, CellTiter-Glo, 72 h; AID 1347076; note: potency is the fitted concentration of half-maximal effect; nearly all actives have a fitted effect of over 60% in size
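Compound-treated KB-V1 multidrug-resistant cells, 72 h, 37 degrees C; viability by CellTiter-Glo. Fitted qHTS curves give the values.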
IL1B secr inh: blocks inflammasome-driven IL-1 beta release; THP-1 LPS/ATP IL-1B secretion, AlphaLISA, 16 h; hits give low values; AID 743279; 360,000 tested, 4.7% active; activity change, % at 57.5 µM; in the data active = activity change below about -50%; inconclusive = mostly about -30% to -49%
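Secreted IL-1B measured by AlphaLISA bead assay after 16 h compound exposure of THP-1 cells; compounds (final up to 57.5 uM) added 1 h before LPS (250 ng/mL) and ATP (1.25 mM) stimulation; lower signal means less secretion.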
HT1080 IDH1KD tx: toxicity to HT-1080 IDH1 knockdown cells (counter line) | HT-1080 IDH1 knockdown viability, ATP luminescence, 48 h | Potency, µM (top dose mostly 46.1 µM), for inactives: top-dose activity, negative = toxicity, actives largely listed as cytotoxic | 360,000 tested, 2% active;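 note: potency is the fitted concentration of half-maximal effect; 0% = DMSO wells and -100% = cell-free medium wells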
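% activity derives from luminescence (CellTiter-Glo), normalised to DMSO and no-cell wells. HT-1080-IDH1KD cells, 750/well, had 48 h compound exposure at 37 °C.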
HT1080-NT tox: kills 2HG-producing HT-1080-NT fibrosarcoma cells; AID 686970; HT-1080-NT fibrosarcoma viability, CellTiter-Glo ATP luminescence, 48 h; 360,000 tested, 1.6% active; Potency, µM (top dose mostly 46.1 µM), for inactives: top-dose activity, negative = less viability, actives largely listed as cytotoxic;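 note: NT is the 2HG producing partner of a matched IDH1 knockdown line; potency is the fitted concentration of half-maximal effect; 0% = DMSO-treated cells and -100% = media-only wells without cells; nearly all actives have a fitted effect of over 55% in size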
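A 48-hour cytotoxicity screen used HT-1080-NT cells plated 2 hours before compound delivery. ATP-based CellTiter-Glo luminescence measured viability, normalized to DMSO and no-cell controls.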
KB-3-1 cytotox: kills parental KB-3-1 adenocarcinoma cells | Potency, µM (doses to about 46.1 µM), most hits filed as cytotoxic | KB-3-1 viability, CellTiter-Glo ATP luminescence, 72 h | AID 1347075 | 400,000 tested, 1.4% active; note: potency is the fitted concentration of half-maximal effect; nearly all actives have a fitted effect of over 60% in size
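KB-3-1 parental drug-naive adenocarcinoma cells in DMEM/10% FBS, incubated 72 h at 37 C with pin-transferred compounds across a concentration series. Viability by CellTiter-Glo luminescence; concentration-response curves fitted after normalization.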
The depositor's hits bear a star; i = inactive; ? = inconclusive; nt = no result given; [ ] = remark or other dose. Shown are actives, neighbours in structure and some others; about 8.8% of the full set was active somewhere. Unless noted, calls come from the whole dose curve; as a rule, active = well fitted curve in the direction sought with a large enough effect; inconclusive = small, poorly fitted or top-dose-only effect, or another doubt; inactive = no such curve, though single readings can be large; an effect the other way counts as inactive or inconclusive. Unless noted, % is set by controls: 0 for no effect and ±100 for the full control effect.

SMILES	KB-V1 MDR tox	IL1B secr inh	HT1080 IDH1KD tx	HT1080-NT tox	KB-3-1 cytotox
N#Cc1cc(C(=O)c2cc(Br)ccc2O)cn(C2CCCCC2)c1=O	?	-80.5*	-22.8%	2.2%	?
Cc1ccc(N(C(=O)c2snc(C(N)=O)c2N)C(C(=O)NC2CCCC2)c2ccncc2)cc1 (configuration not stated)	i	-14.7	-8.9%	-4.9%	i
CC(C)CNC(=O)c1cccc(NC(=O)C(C)Oc2ccccc2)c1 (configuration not stated)	?	-28.7	24.8%	4.0%	i
Cc1cccc2sc(N(CCCN(C)C)C(=O)CN3C(=O)c4ccccc4C3=O)nc12	i	-8.4	8.4%	8.5%	i
CCOC(=O)/C(=N\Nc1ccc(Cl)cc1)c1csc(Nc2ccccc2)n1	i	-73.4*	?	?	i
Cc1ccc(-c2nnc(NC(=O)c3ccco3)o2)c(C)c1	?	-3.0	-21.0%	?	?
Cc1ccccc1Nc1c(-c2ccco2)nc2c(C)cccn12	i	nt	nt	nt	i
NC(=O)c1cc(S(=O)(=O)N2CCc3ccccc3C2)cs1	i	16.4	2.2%	10.1%	i
O=[N+]([O-])/C=C/c1cn(Cc2ccc(Cl)cc2)c2ccccc12	?	?	-17.6%	16.4µM*	i
O=C(Nc1cc(Cl)ccc1N1CCOCC1)c1ccc2c(c1)OCCO2	i	-70.5*	0.1%	-0.5%	i
O=C(NCCc1ccccc1)c1cc2sccc2n1Cc1ccc(F)cc1	i	nt	nt	nt	i
CCOC(=O)c1sc(NC(=O)c2cc3nc(-c4ccccc4)cc(C(F)(F)F)n3n2)c(C(=O)OCC)c1C	i	nt	nt	nt	i
O=C(NC1CCCCC1)C1c2ccccc2OCC(=O)N1CCc1c[nH]c2ccccc12 (configuration not stated)	i	0.7	25.9µM*	0.0%	i
CCCn1c(N2CCN(CC(=O)c3c[nH]c4ccccc34)CC2)nc2c1c(=O)[nH]c(=O)n2C	i	-14.0	-20.5%	-19.2%	i
O=C(COc1ccccc1Cl)Nc1cc(-c2ccccc2F)nn1-c1ccccc1	?	nt	nt	nt	i
COc1ccc(NC(=O)C2Cc3c(-c4ccccc4Oc4ccccc4)ccnc3O2)cc1OC (configuration not stated)	?	-11.8	?	?	i
C=CC[C@@H](Cc1ccc(F)cc1)C(=O)OC[C@@H]1CCCN1C(=O)[C@H](CC=C)CC(=O)N[C@H](CO)Cc1ccccc1	?	-69.7*	-9.3%	-9.3%	?
COc1ccc(CC(=O)Nc2ccc(-c3nc4ccccc4s3)cc2Cl)cc1OC	i	nt	nt	nt	i
O=C(c1ccccc1)c1n[nH]c(-c2ccccc2)cc1=O	i	16.9	15.3%	25.9%	i
Nc1c(C(=O)NCc2ccc3c(c2)OCO3)c2nc3ccccc3nc2n1CCCN1CCOCC1	i	-97.6*	6.8%[9.24 µM]	?	i
O=C(O)c1ccc(-c2sc(Nc3ccccc3)n[n+]2-c2ccc(F)cc2)cc1	i	31.2	-1.5%	-0.3%	i
Cc1cccc(NC(=S)NCC23C=CC(O2)C2C(=O)N(c4ccc(Cl)cc4)C(=O)C23)c1 (configuration not stated)	?	-5.1	-7.3%	-5.7%	i
Cc1cccc(C(=O)NNS(=O)(=O)c2ccc(F)cc2)c1	i	7.4	3.1%	0.9%	i
C=C(C)c1cccc(C(C)(C)NC(=O)Nc2ccc(C(C)=O)cc2)c1	18.4µM*	0.0	-1.2%	7.9%	i
Cc1ccc(Nc2nc(C(=O)NCc3ccco3)cs2)cc1	?	?	-0.5%	-1.2%	i
SMILES	KB-V1 MDR tox	IL1B secr inh	HT1080 IDH1KD tx	HT1080-NT tox	KB-3-1 cytotox
COc1ccc(Br)cc1C(C[N+](=O)[O-])c1c(N)n(C)c(=O)n(C)c1=O (configuration not stated)	?	-83.3*	?	?	?
Cc1ccc(-c2nc(CS(=O)(=O)CC(=O)N3CCCCCC3)c(C)o2)cc1	i	-21.0	-7.8%	-7.3%	i
CCc1ccc2cc3c(cc2n1)C(=O)c1ccccc1-3	i	2.9	-0.7%	2.0%	i
COc1ccc2c(c1)c(C(=O)OCCN(C)C)c(C)n2C	?	-69.3*	-2.2%	-9.6%	?
Cc1cc(C)n(-c2ccc(C(=O)Nc3ccc4c(c3)OCO4)cc2)n1	i	-54.5*	-9.1%	-10.4%	i
O=C(CN(C(=O)Cn1nnc(-c2ccccc2F)n1)c1cccc2c1CCCC2)NCc1ccccc1	10.3µM*	-10.1	7.9%	-3.4%	i
COc1ccc(NC(=O)C(c2ccccn2)N(C(C)=O)c2ccc(C)cc2)cc1 (configuration not stated)	18.4µM*	16.8	-24.2%	-0.5%	i
C=CCNC(=O)c1c(N)n(-c2cccc(S(N)(=O)=O)c2)c2nc3ccccc3nc12	i	-58.8*	?	?	?
Oc1ccc(-c2nc3ccc4ccccc4c3c3c2CCC3)cc1O	?	-54.5*	?	?	?
Cc1ccc(-n2nc(C(=O)N3CCN(c4ccccc4F)CC3)c(=O)n(C)c2=O)cc1	i	nt	nt	nt	i
CCC(C)c1ccc(C(C)NC(=S)NC2CCCCC2)cc1 (configuration not stated)	?	-0.3	23.1µM*	?	?
CCOC(=O)c1c(CSC(=N)N)n(-c2ccc(C)cc2)c2cc(Br)c(OC(C)=O)cc12	i	-75.8*	-27.3%	-13.2%	i
Cc1ccc(-n2c(=O)c3c(cnn3C)n(CC(=O)Nc3c(C)cccc3C)c2=O)cc1	i	nt	nt	nt	i
COc1ccc(C(C)=O)cc1COc1ccc(-n2cnnn2)cc1	20.6µM*	nt	4.4%	-3.5%	i
CCN1CC=C2C(C1)C(c1ccc(Cl)s1)C(C#N)=C(N)C2(C#N)C#N (configuration not stated)	14.6µM*	-4.3	-8.4%	-0.3%	i
CCn1c(CCc2ccccc2)nc2ccccc21	i	-0.1	5.3%	-2.7%	i
C/C(=C\c1ccccc1)C(=O)c1c(C)cc(C)[nH]c1=O	i	-16.1	3.3%	13.3%	i
CC(=O)Nc1cccc(-c2ccnc3c2CC(C)(C(=O)NCC2CC2)O3)c1 (configuration not stated)	i	68.9	nt	nt	11.6µM*
O=C(CSc1ncc(-c2ccccc2)[nH]1)Nc1ccc(Cl)cc1	i	nt	nt	nt	i
Cc1ccccc1-c1ccc2c(c1)O[C@@H](CN(C)C(=O)Nc1ccc(C(F)(F)F)cc1)[C@H](C)CN([C@@H](C)CO)S2(=O)=O	?	?	16.4µM*	16.4µM*	?
COc1cc(C(=O)NC2CCCc3ccccc32)cc(OC)c1C (configuration not stated)	i	43.6	-20.9%	-29.9%	i
CCCCN(CC)S(=O)(=O)c1ccc(C(=O)Nc2nnc(-c3cccs3)o2)cc1	?	0.0	8.2µM*	?	8.2µM*
